Screening results: PubChem BioAssay, Broad Institute
aSyn 5UTR act: Activators via SNCA 5'UTR binding, MLPCN; alpha-synuclein 5'UTR reporter, activators screen; activity score, % (tested at 7.5 µM), hits read low; 7.1% of 300,000 active; AID 1814; in the data active = activity score below about -60%
Active calls of the source: *. The list is a sample of the results.

SMILES	aSyn 5UTR act
O=C(CCc1ccccc1)c1ccc2c(c1)OCCCO2	-190*
CCNC(=O)Nc1nc2ccccc2s1	-97*
Cc1snc(SCC(=O)c2ccc(F)cc2)c1C#N	-124*
Cc1cc(C(=O)CSc2cccc[n+]2[O-])c(C)n1-c1ccc(OC(F)F)cc1	-103*
CN(C)c1cccc(C(=O)N/N=C/c2ccsc2)c1	-157*
O=c1[nH]c(N/N=C\c2ccc3c(c2)OCO3)nc2ccccc12	-161*
CS/C(N)=N/N=C/c1ccc2c(c1)OCO2	-119*
O=Cc1cccc(OCc2cccc3ccccc23)c1	-117*
CCOCCn1c(COc2ccc(C)cc2)nc2ccccc21	-118*
Cc1ccc(C(=O)N(C)c2ccc(OCC(=O)N3c4ccc(C)cc4C4CN(C)CCC43)cc2)cc1 (configuration not stated)	-86*
CSc1cccc(NC(=O)/C=C/c2cccc(Cl)c2)c1	-218*
CCCC(=O)c1ccc(N2CCCCCC2)c(F)c1	-137*
Cc1nc(CSc2ccc(Br)cc2)cs1	-71*
O=C(Nc1cccc([N+](=O)[O-])c1)Nc1ccc2c(c1)OCCO2	-129*
Cc1cc(C)c(O)c(-c2cc(C(=O)Nc3cccnc3)[nH]n2)c1	-108*
N/C(=N\OC(=O)c1ccc(Cl)cc1Cl)c1ccccn1	89
CC(C)NC(=S)N/N=C/c1sc(N2CCCCC2)nc1-c1cccs1	-69*
CC1CCN(Cc2c(C(=O)N/N=C/c3ccccc3O)nnn2-c2nonc2N)CC1	65
COc1ccc(NC(=S)N/C(=N/CS(=O)(=O)c2ccccc2)c2ccccc2)cc1	-90*
N/C(=N\NC(=O)c1cccs1)c1cc2ccccc2oc1=O	-64*
CSc1nnc2c(n1)OC(C)N(C(=O)c1ccccc1)c1ccccc1-2 (configuration not stated)	-65*
O=C(Nc1ccc(F)cc1)c1csc(Cc2ccccc2)n1	-110*
O=C(Nc1ccc2ncccc2c1)c1cc(Cl)ccc1Cl	-80*
CC(Sc1nncn1C)C(=O)Nc1nnc(-c2ccccc2)s1 (configuration not stated)	-83*
COc1cccc(/C=N/NC(=O)c2cc3c(OC)cccc3[nH]2)c1O	86
SMILES	aSyn 5UTR act
Cc1ccc(NCCC(=O)c2cccs2)cc1C	-187*
COc1ccc2cnn(-c3ccc(C)cc3)c(=O)c2c1OC	-115*
O=C(c1ccccc1)c1ccc(Cn2cc(-c3ccccc3)nn2)cc1	-135*
CC(=O)Nc1ccc(OCc2nnc(-c3ccc(Cl)cc3)o2)cc1	-96*
O=C(Nc1ccc(N2CCOCC2)c([N+](=O)[O-])c1)c1ccco1	-73*
O=[N+]([O-])c1c(Nc2ccccc2O)cc(N2CCOCC2)c2nonc12	49
Cc1nnsc1C(=O)N/N=C/c1ccc2ccccc2c1O	120
N#C/C(=C\c1ccc(OC(=O)c2cccs2)cc1)c1nc2ccccc2[nH]1	-153*
Cc1ccc(C(=O)CC(=O)c2ccccc2)cc1	-238*
Cc1ccsc1/C=N/NC(=O)c1cccs1	-109*
O=C(CS(=O)(=O)c1c[nH]c2ccccc12)Nc1ccc2c(c1)OCCO2	-85*
O=C(NC(=S)Nc1ccc2c(c1)C(=O)c1ccccc1C2=O)c1ccc(F)cc1	-141*
O=C(OCc1ccccc1)c1cccc(-c2nnn(Cc3ccccc3)n2)c1	-91*
Oc1ccc(N=C/C=C/c2cccc(Br)c2)cc1-c1nc2ccccc2s1	-99*
CC(C)c1ccc2c(c1)C(c1ccc(N3CCOCC3)cc1)=NNC(c1cccs1)=N2	-103*
COc1ccc(NC(=O)c2ccco2)c([N+](=O)[O-])c1	-76*
Cc1cc(CN(C)C(=O)CCc2nnc(Cc3cccc(C(F)(F)F)c3)o2)on1	-79*
COc1ccc(CCNC(=O)c2cc3c(=O)n4cccc(C)c4nc3n(CCCN3CCOCC3)c2=N)cc1	-67*
CCn1c2ccccc2c2cc(Nc3cc(C)nc4ncnn34)ccc21	82
O=C(NN=C1CCN(Cc2ccccc2)CC1)c1ccccc1	-88*
Cc1ccc2[nH]c(SCC(=O)N3CCOCC3)nc2c1C	-110*
Cc1cc(C)n(-c2nc(-c3ccc(Cl)c(Cl)c3)cs2)n1	-109*
c1ccc(Nc2nc(NCc3ccco3)c3ccccc3n2)cc1	-67*
Cc1c(C(=O)Oc2ccc(-c3cnc4ccccc4n3)cc2)cccc1[N+](=O)[O-]	-108*
CC(=O)N1CCN(S(=O)(=O)c2cccc(C(=O)Nc3ccc(C)cn3)c2)CC1	-71*
SMILES	aSyn 5UTR act
COc1ccc(C2CC(=O)c3ccccc3O2)cc1 (configuration not stated)	-147*
[O-][n+]1onc2c3ccnnc3ccc21	-119*
Cc1occc1C(=O)N=Nc1c(O)n(C)c2ccccc12	-247*
O=C(N=Nc1c(O)[nH]c2ccc(Br)cc12)c1cc(-c2cccs2)nc2ccccc12	81
COc1ccc(C2=NOC(C(=O)NCC(C)C)C2)cc1 (configuration not stated)	-107*
Cc1cc(C(=O)N(C)C)sc1-c1ccccc1	-132*
CC(/C=N/NC(=O)c1sc(N)nc1C)=C\c1ccccc1	-116*
CC1(C)CC(=O)C=C(NNC(=O)c2ccccc2O)C1	-93*
O=C(c1cc(COc2c(F)cccc2F)on1)N1C[C@H]2CC[C@H]1C2	-114*
O=C(NC(=S)NC1CCCCC1)c1ccc(F)cc1	-162*
CC(C)c1ccc(NC(=O)N2CCc3ccccc3C2)cc1	-261*
CCOc1cc(C2NN=C(c3ccccc3)S2)ccc1OCc1ccc(F)cc1 (configuration not stated)	-129*
Fc1ccccc1N1CCN(c2cnc3ccccc3n2)CC1	-70*
Cc1ccc2nc(-c3ccc(NC(=O)CSc4nc(N)cc(=O)[nH]4)cc3)sc2c1	-177*
Cc1cc(C(=O)N/N=C/c2ccccc2)c(C)o1	-70*
Oc1ccc(/C=C/c2ccnc3ccccc23)cc1	-112*
CCCc1cc(=O)n2[nH]cc(-c3ccc(Cl)cc3)c2n1	71
COc1ccc(N=C(C)C2=C(O)CSC2=O)cc1	-72*
Cc1cnc(Nc2nc3ccccc3o2)nc1C(=O)Nc1cccc(C(F)(F)F)c1	-67*
CCOC(=O)c1cnc2cc3c(cn2c1=O)CCCC3	-132*
CCC(=O)Oc1ccc(C(=O)Nc2ccc3c(c2)OCO3)cc1	-72*
O=[N+]([O-])c1nn(-c2ccc3c(c2)OCCO3)n(O)c1=NCc1ccc(F)cc1Cl	-140*
COc1ccc(C(=O)Nc2ccc3nc(C)c(C)nc3c2)cc1	-87*
CCOc1ccc2c(c1)OC(c1ccc(OC)cc1)(C(F)(F)F)NC2=O (configuration not stated)	96
Cc1ccc(Nc2c(-c3ccco3)nc3ccccn23)cc1	-83*
SMILES	aSyn 5UTR act
COc1cccc(NCc2cc(=O)oc3cc(-c4ccccc4)c(O)cc23)c1	-128*
COc1ccc2nc(Nc3nc4cc5c(cc4s3)OCO5)sc2c1	-123*
Cn1ccsc1=NC(=O)c1cccc(C#N)c1	-86*
CCSc1nnc(Nc2ccc(C)cc2)s1	-161*
Cc1cccc(NC(=O)/C=C/c2ccc(Cl)cc2)n1	-158*
Cc1ccccc1SCCNC(=O)CCc1ccccc1	-64*
CCOc1ccc(NCc2nnc(SCC(=O)Nc3cc(C)on3)n2-c2ccccc2OC)cc1	-101*
Nc1ccc2oc(-c3ccccn3)nc2c1	-133*
Cc1ccc2c(c1)C(c1ccncc1)=NNC(c1ccccc1)=N2	-127*
COc1nc(NCCN2CCOCC2)nc(Nc2ccccc2)n1	-101*
Cc1cc(C)n2nc(-c3ccccc3)cc2n1	-97*
COCCOC(=O)c1[nH]c2c(c1C)C(=O)C(C(=O)OC)C(C)C2 (configuration not stated)	-88*
CCCCCC(=O)N/N=C(\C)c1ccccn1	67
Cc1cc(C(=O)Nc2ccc3c(c2)OCO3)no1	-107*
Cc1cccnc1NC(=S)NC(=O)c1cccs1	-398*
